Compound activity (PubChem BioAssay)
PD-1 reversal – activators reversing PD-1 mediated T-cell inhibition, primary screen, luminescence, primary human CD4 T cells, PD-L1 beads. CellTiter-Glo 96 h. activation, % (test concentration not listed). AID 2316, 2010. 29,000 tested, under 10 active; call rule not given here;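 also: 0% = median vehicle wells and 100% = positive control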
STK33 kin inh – STK33 kinase inhibitors, primary screen, biochemical, luminescence, ADP-Glo, MBP substrate | 0.44% of 27,000 active | Serine/threonine-protein kinase 33 (Homo sapiens), Q9BYT3 | inhibition, % at 12.5 µM | AID 2322, 2010; in the data active = inhibition above about 20%; inconclusive = no clear call, values can overlap the other calls
Target sequence (Q9BYT3 whole entry, looked up): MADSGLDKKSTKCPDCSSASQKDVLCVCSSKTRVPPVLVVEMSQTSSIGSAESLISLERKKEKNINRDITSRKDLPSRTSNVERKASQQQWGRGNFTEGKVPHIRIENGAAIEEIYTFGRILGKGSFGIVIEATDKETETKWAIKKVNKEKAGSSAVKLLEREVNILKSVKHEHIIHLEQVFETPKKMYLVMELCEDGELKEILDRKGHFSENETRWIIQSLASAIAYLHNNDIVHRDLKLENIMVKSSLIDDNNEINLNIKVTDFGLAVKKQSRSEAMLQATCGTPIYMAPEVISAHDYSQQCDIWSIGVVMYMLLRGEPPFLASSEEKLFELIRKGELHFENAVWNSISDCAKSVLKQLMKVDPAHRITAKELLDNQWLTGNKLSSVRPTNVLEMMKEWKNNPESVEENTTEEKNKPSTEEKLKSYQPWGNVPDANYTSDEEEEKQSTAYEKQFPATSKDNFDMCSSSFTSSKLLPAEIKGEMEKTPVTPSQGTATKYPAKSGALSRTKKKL
NOMO-1 viab – NOMO-1 AML cell viability reduction, primary screen, STK33 inhibitor project, CellTiter-Glo luminescence; 7.5% of 37,000 active; NOMO-1 AML viability, 72 h; inhibition, % (concentration not given with the values); in the data active = inhibition above about 80%; inconclusive = no clear call, values can overlap the other calls
The depositor's hits bear a star; ? = inconclusive; nt = no result given. This is one part of a sample in which hits are shown more often than they occur.

SMILES	PD-1 reversal	STK33 kin inh	NOMO-1 viab
O=c1cc(-c2ccc(O)cc2)oc2cc(O)cc(O)c12	0.2	54.3*	4.1
O=C(CC(NC1CCCCC1)C(=O)O)Nc1cccc(Cl)c1 (stereo not drawn)	1.8	2.1	10.9
O=C(CCCCc1ccc(O)cc1)CCc1ccc(O)cc1	-1.2	0.8	104.5*
C[C@@H]1CN([C@@H](C)CO)C(=O)Cc2cc(NC(=O)Nc3ccc(C(F)(F)F)cc3)ccc2O[C@@H]1CN(C)C(=O)Nc1cccc2ccccc12	-1.5	-3.7	82.5*
Nc1nc(Cl)nc2c1ncn2C1C[C@@H](O)C(CO)O1 (stereo partly drawn)	-23.8	-1.7	97.7*
O=C(O)C1CCCCC1C(=O)Nc1ccc([N+](=O)[O-])cc1 (stereo not drawn)	1.7	0.0	-2.9
CCc1ccc(/C=N/n2c(C)nnc2-n2nc(C)cc2C)cc1	0.6	nt	2.2
Cc1cc(C(=O)Nc2cccc3c2O[C@@H](CN(C)Cc2ccc(Oc4ccccc4)cc2)[C@H](C)CN([C@@H](C)CO)C3=O)n(C)n1	-8.2	nt	101.8*
CN(CC(=O)Nc1ccc(F)c(Cl)c1)S(=O)(=O)c1ccc2ccccc2c1	-0.6	-2.4	14.5
CCC(C)c1ccc(NC(=O)CSc2nc3ncccc3[nH]2)cc1 (stereo not drawn)	nt	-2.8	46.7
COc1ccc(S(=O)(=O)N(C)C[C@H]2Oc3ccc(NC(=O)Nc4ccc(C(F)(F)F)cc4)cc3CC(=O)N([C@H](C)CO)C[C@H]2C)cc1	-3.0	-0.2	41.7
Cc1ccc(S(=O)(=O)Nc2ccc3c(c2)C(=O)N([C@H](C)CO)C[C@H](C)[C@@H](CN(C)Cc2ccc(-c4ccccc4)cc2)O3)cc1	-1.4	nt	53.3
C=C(C)CC1C(=O)NN=C1C (stereo not drawn)	0.0	nt	-5.3
CCc1c(O)nc(SCC(=O)Nc2ccc(C(C)=O)cc2)[nH]c1=O	1.8	-2.2	25.2
COc1cc2oc(-c3ccccc3)cc(=O)c2c(O)c1OC	-0.1	9.2	-2.9
COc1ccc(CN(C)C[C@@H]2Oc3ccc(NC(=O)Nc4ccc(F)cc4)cc3C(=O)N([C@@H](C)CO)C[C@@H]2C)cc1	2.8	-2.3	26.3
CCCc1c(C(=O)OCC)c(C(=O)OCC)c2c(-c3ccccc3)nc(N3CCOCC3)nn12	-0.6	nt	?
C[C@H](CO)N1C[C@H](C)[C@H](CN(C)Cc2ccc(C(=O)Nc3ccccc3N)cc2)Oc2ccc(NC(=O)Nc3ccc(C(F)(F)F)cc3)cc2C1=O	1.8	nt	45.7
C[C@H]1CN([C@@H](C)CO)C(=O)Cc2cc(NC(=O)Nc3ccccc3)ccc2O[C@H]1CN(C)Cc1ccc(C(=O)Nc2ccccc2N)cc1	-3.9	nt	139.4*
C[C@H]1CN([C@@H](C)CO)C(=O)c2cc(NC(=O)Nc3ccc(C(F)(F)F)cc3)ccc2O[C@H]1CN(C)Cc1ccc(C(F)(F)F)cc1	-0.5	nt	115.2*
C[C@@H]1CN([C@H](C)CO)C(=O)c2cccc(NC(=O)Nc3ccc(C(F)(F)F)cc3)c2O[C@@H]1CN(C)S(=O)(=O)c1ccc(Cl)cc1	-6.7	nt	117.3*
C[C@H](CO)N1C[C@H](C)[C@@H](CN(C)Cc2ccc(C(=O)Nc3ccccc3N)cc2)Oc2c(cccc2N(C)C)C1=O	0.7	nt	44.1
C[C@@H]1CN([C@H](C)CO)C(=O)c2cccc(NC(=O)Nc3ccc(F)cc3)c2O[C@@H]1CN(C)Cc1ccc(Cl)c(Cl)c1	-1.3	nt	30.6
Nc1nc(COc2cccc3cccnc23)nc(Nc2ccccc2)n1	-7.9	0.5	91.4*
CCOC(=O)c1sc(NC(=O)c2cc(-c3ccccc3)on2)c(C(=O)OCC)c1C	2.5	-1.3	-2.5
SMILES	PD-1 reversal	STK33 kin inh	NOMO-1 viab
C[C@@H]1CN([C@H](C)CO)C(=O)Cc2cc(NS(=O)(=O)c3ccccc3)ccc2O[C@H]1CN(C)CC1CCCCC1	-1.2	1.7	62.3
Cc1cc(C)c2c(c1C(=O)Nc1cccc(C(F)(F)F)c1)CC(C)(C)C2=O	-0.4	nt	75.4
CCc1ccccc1OCC(=O)Nc1sc2c(c1C(N)=O)CCCC2	-10.5	-5.0	35.5
C[C@H]1CN([C@@H](C)CO)C(=O)Cc2cc(NC(=O)Nc3ccc(C(F)(F)F)cc3)ccc2O[C@@H]1CN(C)Cc1ccc(Cl)c(Cl)c1	nt	0.2	22.1
C[C@H](CO)N1C[C@H](C)[C@H](CN(C)Cc2ccc(-c3ccccc3)cc2)Oc2c(NC(=O)Nc3ccccc3)cccc2C1=O	-1.0	nt	57.2
C[C@H](CO)N1C[C@H](C)[C@H](CN(C)Cc2ccc(C(=O)Nc3ccccc3N)cc2)Oc2ccc(NS(=O)(=O)c3cccs3)cc2CC1=O	-5.8	nt	127.6*
COc1ccc(S(=O)(=O)Nc2ccc3c(c2)CC(=O)N([C@@H](C)CO)C[C@H](C)[C@@H](CN(C)Cc2ccc(-c4ccccc4)cc2)O3)cc1	nt	10.1	124.9*
Cc1ccc2ccc(C(Nc3ccccn3)c3ccccc3Cl)c(O)c2n1 (stereo not drawn)	-11.3	1.2	106.0*
C(=Nc1ccc2ccccc2c1)Nc1ccc2ccccc2c1	5.0	0.3	13.2
Cc1c(Cl)cccc1NC(=O)C(C)N(c1ccc(Oc2ccccc2)cc1)S(C)(=O)=O (stereo not drawn)	0.9	-5.5	25.4
N#CC(C#N)=C(N)/C(C#N)=C/c1cc(O)c(O)c(O)c1	-0.7	20.2*	31.6
Cn1c(CN2CCOCC2)nnc1SCC(=O)Nc1ccccc1Br	2.4	-1.6	-11.2
Cc1cccc(NC(=O)CSc2cn(CCNC(=O)c3ccc(F)cc3)c3ccccc23)c1C	4.1	1.0	66.0
C[C@H](CO)N1C[C@H](C)[C@@H](CN(C)CC2CCCCC2)Oc2ccc(NC(=O)Nc3ccc(F)cc3)cc2C1=O	1.5	nt	-3.3
C[C@@H]1CN([C@H](C)CO)C(=O)Cc2cc(NC(=O)CCCCCC(=O)Nc3ccccc3N)ccc2O[C@@H]1CN(C)Cc1ccc(C(F)(F)F)cc1	-0.9	nt	140.6*
COC(=O)COc1cccc(NC(=O)c2ccc(C)cc2)c1	nt	3.0	115.8*
C[C@H](CO)N1C[C@H](C)[C@@H](CN(C)Cc2ccccc2)Oc2c(NC(=O)NC3CCCCC3)cccc2C1=O	-2.6	nt	83.8*
COC(=O)c1cc(OC)c(OC)cc1NC(=O)COc1ccccc1	-2.5	4.2	17.3
O=C1/C(=C\c2c[nH]c3ccccc23)C(c2ccccc2)Oc2ccccc21 (stereo not drawn)	1.0	nt	120.8*
Oc1ccc2c(c1O)OCC1c3cc4c(cc3OC21)OCO4 (stereo not drawn)	-2.9	1.2	105.2*
COc1cc2c(c(OC)c1OC)-c1cc3c(cc1C[C@H]1C(=O)OC[C@@H]1C2)OCO3	-1.1	-7.2	105.8*
CC(C)(C)c1ccc(OCC(N)=NC(=O)c2ccc(OC(F)(F)F)cc2)cc1	-0.7	nt	135.5*
Cc1ccc(N(CC(O)Cn2c3ccccc3c3ccccc32)S(C)(=O)=O)cc1 (stereo not drawn)	-3.8	-0.9	43.8
COc1ccc(NC(=O)Nc2ccc3c(c2)C(=O)N([C@@H](C)CO)C[C@H](C)[C@H](CN(C)Cc2ccc(-c4ccccc4)cc2)O3)cc1	4.8	3.0	29.1
